# Source: PubChem BioAssay (NCI)
# About 79,000 compounds went through this panel and 15% of them were active in at least one assay; those are over-represented in the sample as a whole. A number with no mark means an inactive call. Activity calls are given as the source filed them. Rule as the data show it: active = growth inhibition above about 70%; inactive = the rest.
# Tests used:
# [1] = NCI Yeast Anticancer Drug Screen. Data for the rad50 strain (AID 155);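 also: 0% = growth of vehicle-only cultures of the same strain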; conditions: S. cerevisiae rad50 strain growth inhibition, hits give high values
# Method in brief: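 Vehicle-treated cultures provide the reference for the growth inhibition reported for compound-exposed, repair-deficient yeast.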
# [2] = NCI Yeast Anticancer Drug Screen. Data for the mec2-1 strain (AID 157); conditions: S. cerevisiae mec2-1 strain, hits give high values
# Method in brief: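 Vehicle-treated cultures served as reference for growth inhibition of compound-exposed mec2-1 yeast.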
# [3] = NCI Yeast Anticancer Drug Screen. Data for the sgs1 mgt1 strain (AID 161);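 also: 0% = growth of cultures given vehicle only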; conditions: S. cerevisiae sgs1 mgt1 strain, hits give high values
# Method in brief: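 Genetically altered yeast, compound exposure, growth inhibition relative to vehicle.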
# [4] = NCI Yeast Anticancer Drug Screen. Data for the cln2 rad14 strain (AID 165);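 also: 0% = growth equal to vehicle treated cultures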; conditions: S. cerevisiae cln2 rad14 strain, hits give high values
# Method in brief: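 Each compound was tested on cln2 rad14 yeast. Inhibition of growth was calculated against vehicle-exposed controls.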
# [5] = NCI Yeast Anticancer Drug Screen. Data for the bub3 strain (AID 167); conditions: S. cerevisiae bub3 mutant strain, hits give high values
# Method in brief: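 Mutant yeast screening strain plus compound; vehicle-treated cultures serve as the 0% inhibition reference.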
# [6] = NCI Yeast Anticancer Drug Screen. Data for the mlh1 rad18 strain (AID 175); conditions: S. cerevisiae mlh1 rad18 strain growth inhibition, hits give high values
# Method in brief: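 Vehicle-treated cultures served as the reference for growth inhibition in a yeast strain carrying DNA damage repair alterations exposed to each compound.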
# [7] = at 5.0 µM (retest, dose inferred, filed as 0.5)
# [8] = at 50.0 µM (retest, dose inferred, filed as 5.0)
SMILES,"growth inhibition [1, 7]","growth inhibition [1, 8]",growth inhibition ([1]; at 50.0 µM),"growth inhibition [2, 7]","growth inhibition [2, 8]",growth inhibition ([2]; at 50.0 µM),"growth inhibition [3, 7]","growth inhibition [3, 8]",growth inhibition ([3]; at 50.0 µM),"growth inhibition [4, 7]","growth inhibition [4, 8]",growth inhibition ([4]; at 50.0 µM),"growth inhibition [5, 7]","growth inhibition [5, 8]",growth inhibition ([5]; at 50.0 µM),"growth inhibition [6, 7]","growth inhibition [6, 8]",growth inhibition ([6]; at 50.0 µM)
O=C1c2cc([N+](=O)[O-])cc3cc([N+](=O)[O-])cc(c23)C(=O)N1CCNCCN1C(=O)c2cc([N+](=O)[O-])cc3cc([N+](=O)[O-])cc(c23)C1=O,86% (active),92% (active),81.2% (active),42%,89% (active),89.2% (active),64%,94% (active),42.4%,62%,90% (active),70.3% (active),61%,92% (active),92.3% (active),56%,92% (active),76.3% (active)
CC(C)c1ccc(O)c(Cc2cc(C(C)C)ccc2O)c1,42%,98% (active),98.2% (active),23%,98% (active),98.3% (active),20%,99% (active),96.7% (active),20%,98% (active),97.1% (active),20%,99% (active),98.6% (active),64%,98% (active),97.5% (active)
CN(CCCN(CCO)CCO)C1CC(C)(C)N(O)C(C)(C)C1,16%,-4%,-4.5%,-1%,3%,-9.7%,7%,10%,-3.5%,-2%,5%,14.7%,-3%,2%,-8.9%,1%,9%,7.2%
CCCC/C(=C\c1cc(Cl)c(O)c(Cl)c1)C(=O)O,4%,79% (active),59.5%,2%,79% (active),70.8% (active),2%,82% (active),71.8% (active),-5%,76% (active),72.4% (active),1%,79% (active),56%,-16%,85% (active),87.5% (active)
CC(=O)Oc1ccc(C23CC4CC(CC(C4)C2)C3)cc1,-2%,98% (active),98.8% (active),-2%,99% (active),98.5% (active),16%,99% (active),98.6% (active),-36%,99% (active),96.6% (active),25%,108% (active),98.8% (active),10%,99% (active),98.3% (active)
CC(C)(C)NC(=S)N/N=C/c1ccccc1O,48%,66%,89% (active),25%,73% (active),88.8% (active),40%,88% (active),92.5% (active),24%,59%,87.2% (active),36%,78% (active),88.2% (active),48%,96% (active),91% (active)
CCN(CC)CCCCCCNc1cc(C)cc2ccc(C)nc12,8%,59%,65.8%,0%,22%,45.7%,11%,58%,39.1%,0%,36%,8.2%,7%,62%,79.7% (active),21%,40%,47.5%
O=C1CN(Cc2ccc(Cl)cc2)CC(=O)N2Cc3ccccc3CN12,4%,-3%,-16.2%,-4%,-6%,-13.8%,4%,-13%,-13.2%,-2%,1%,5.1%,6%,6%,64.2%,-4%,-3%,-11%
C[n+]1c(-c2ccc(/C=N/Nc3ccnc(N/N=C/c4ccc(-c5cn6ccccc6[n+]5C)cc4)n3)cc2)cn2ccccc21,99% (active),99% (active),99.3% (active),100% (active),99% (active),99.5% (active),99% (active),99% (active),99.2% (active),98% (active),99% (active),99.3% (active),99% (active),99% (active),99.4% (active),99% (active),99% (active),99.2% (active)
CC(=O)Nc1ccc(Nc2ccc(C(=C3C=CC(=[N+](C)CCC#N)C=C3)c3ccc(N(C)CCC#N)cc3)cc2)cc1,11%,64%,8.4%,13%,77% (active),47.7%,44%,83% (active),58.4%,41%,83% (active),55.5%,45%,77% (active),59.5%,15%,72% (active),45%
CCC1CCC2=C(C1)C(=O)c1ccccc1C2=O (configuration not stated),6%,91% (active),3.4%,7%,92% (active),49.5%,11%,96% (active),45%,11%,71% (active),49.3%,9%,94% (active),95.9% (active),6%,97% (active),51.5%
O=C(Cc1c[nH]c2ccccc12)N/N=C/c1ccc(Cl)cc1[N+](=O)[O-],-5%,73% (active),39.8%,1%,88% (active),20.4%,-4%,94% (active),36.6%,-5%,89% (active),38.8%,-3%,93% (active),19.5%,13%,90% (active),66.7%
CSc1cc2c(cc1N)Cc1ccccc1-2,3%,71% (active),85.4% (active),8%,88% (active),90.8% (active),3%,30%,97% (active),1%,50%,88.7% (active),-1%,91% (active),97.3% (active),6%,89% (active),97.3% (active)
CC(=O)OCCCCCCCCCCCCCCO,-1%,98% (active),50%,0%,99% (active),-15.1%,-4%,99% (active),-1.2%,-3%,98% (active),-33.1%,1%,99% (active),43%,-2%,98% (active),4.25%
O=P1(N2CCCCC2)N(Cc2ccc(Cl)cc2)CCCN1Cc1ccc(Cl)cc1,59%,96% (active),82% (active),65%,97% (active),51.5%,11%,97% (active),29.1%,31%,96% (active),63.2%,49%,96% (active),6.75%,69%,90% (active),76.8% (active)
CC(C=O)=C(c1ccccc1)c1ccccc1,-147%,-157%,23.8%,-50%,-56%,24.6%,-57%,-64%,49.2%,-54%,-56%,23.8%,-62%,-74%,0.3%,-115%,-111%,28.4%
CC(=O)OCC1OC(OC2C=C(O[Si](C)(C)C)C[C@H]3C(=O)C=CC(=O)[C@@H]23)C(OC(C)=O)C(OC(C)=O)C1OC(C)=O (some centres not stated),6%,96% (active),58.6%,1%,98% (active),59.2%,2%,98% (active),31.4%,2%,88% (active),4.5%,3%,93% (active),15.1%,3%,97% (active),54.6%
COc1cc(NCCCCCCCC2CCCCN2)c2ncccc2c1 (configuration not stated),-1%,95% (active),86.2% (active),6%,96% (active),79% (active),11%,98% (active),98.5% (active),0%,94% (active),96.5% (active),0%,88% (active),98.5% (active),32%,96% (active),98.4% (active)
CCN(CC)Cc1ccc(Nc2cc(C)nc(/N=C(\N)Nc3ccc(Cl)c(Cl)c3)n2)cc1,66%,97% (active),97.3% (active),55%,98% (active),95.3% (active),59%,98% (active),98.1% (active),11%,97% (active),82.5% (active),7%,98% (active),94.2% (active),55%,98% (active),97.3% (active)
